Test results from the supplement of paper PMC6555819.

What was measured:
Test in all cases: PBM binding z-score (relative to random genomic background probes); higher = stronger binding; sequences stand for … in GC…GCGATTGACAGCGTAGAATGAAGG
[1] = test system: FXR:RXRa (NR concentration 270 nM, RXRa partner concentration 90 nM)
In short: (§1)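 Binding z-scores take random background probes as their reference. They come from custom Agilent 4×180K protein-binding microarrays incubated 1 h with ligand-free nuclear receptor dimers, with antibodies against each partner (one per run) detecting binding. Scanned fluorescence was regression-normalized.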

[2] = test system: LXRa:RXRa (NR concentration 270 nM, RXRa partner concentration 90 nM)
In short: as §1

[3] = test system: LXRa homodimer (NR concentration 270 nM)
In short: as §1

[4] = test system: LXRb:RXRa (NR concentration 270 nM, RXRa partner concentration 90 nM)
In short: as §1

[5] = test system: LXRb homodimer (NR concentration 270 nM)
In short: as §1

[6] = test system: PPARa:RXRa (NR concentration 270 nM, RXRa partner concentration 90 nM)
In short: as §1

[7] = test system: PPARg:RXRa (NR concentration 180 nM, RXRa partner concentration 90 nM)
In short: as §1

[8] = test system: PPARg:RXRa 270nM:90nM, anti-RXR (NR concentration 270 nM, RXRa partner concentration 90 nM)
In short: as §1

[9] = test system: PPARg:RXRa 30nM:10nM, anti-RXR (NR concentration 30 nM, RXRa partner concentration 10 nM)
In short: as §1

[10] = test system: PPARg:RXRa 90nM:30nM, anti-RXR (NR concentration 90 nM, RXRa partner concentration 30 nM)
In short: as §1

| Sequence | PBM binding z-score [1] | PBM binding z-score [2] | PBM binding z-score [3] | PBM binding z-score [4] | PBM binding z-score [5] | PBM binding z-score [6] | PBM binding z-score [7] | PBM binding z-score [8] | PBM binding z-score [9] | PBM binding z-score [10] |
| --- | --- | --- | --- | --- | --- | --- | --- | --- | --- | --- |
| CCGAGTAGGTTATGGGGCATACAGGCAACGGTGA | 0.216 | 0.557 | -0.0431 | 0.599 | -0.226 | 2.3 | 3.69 | 4.52 | 2.65 | 4.38 |
| GATACAGGGTCAGCTAGAGGCCACAGTATGGAAA | 4.67 | 3.33 | -0.234 | 2.65 | -0.958 | 4.64 | 4.12 | 3.58 | 1.09 | 2.68 |
| TGAATGAGGTTAAAGATTAGGGAACGTGGCGTCG | 2.45 | 2.05 | -0.0169 | 1.38 | 0.449 | 3.74 | 3.78 | 4.94 | 2.32 | 4.36 |
| CGAACAAGGTCAAGGACAGTGAATCTCCGCACGC | 7.13 | 5.06 | 0.53 | 3.78 | 0.377 | 5.74 | 5.98 | 5.82 | 2.42 | 4.59 |
| CCTTACGGGTCACGAGGTTATAGCCCGACGAGCG | 6.99 | 4.42 | 0.302 | 3.77 | -0.0981 | 6.03 | 7.34 | 6.97 | 3.33 | 5.71 |
| TCTTGTAGATCAATAGAGGGTAAGAAAGTGCGCT | 0.692 | 0.902 | -0.251 | 0.517 | 0.175 | 0.606 | -0.216 | 1.19 | 2.61 | 2.29 |
| TTATCAAGGTGAAGGTCGTTGATCCCTCTGTAGA | 2.51 | 1.93 | 0.076 | 1.75 | -0.0841 | 3.01 | 2.92 | 3.88 | 2.1 | 3.49 |
| TCTGCTAGGTCAGTTGGTCAGCTAGCGAGCTGCC | 0.851 | 0.628 | -0.728 | 0.453 | 0.185 | 1.25 | 0.0409 | 1.64 | 1.21 | 1.31 |
| GCTTGTAGATCAACGTTAAGAAAGACTAAGCTAA | -0.519 | -0.395 | -0.371 | -0.448 | -0.769 | -0.124 | 0.13 | -0.0429 | -0.364 | -0.214 |
| ATCCCAAGGTGATCGTGAGGTCGTTGATACTAAC | 1.33 | 1.13 | 0.822 | 1.02 | -0.338 | 1.16 | 0.11 | 0.0594 | -0.299 | -0.346 |
| CCAGACAGGTGAAAGGTAAATCAGTCTGGTACGC | 0.431 | 0.642 | -0.205 | 0.749 | -0.327 | 3.27 | 5.01 | 5.7 | 4 | 6.32 |
| ACTAGCAGGCCAAGGGTCACTCAGGATTAGTCCG | 2.7 | 2.61 | 0.0255 | 2.69 | -0.237 | 4.39 | 7.87 | 7.62 | 6.72 | 8.16 |
| CGTCCAAGGTTAAAGGTCAGTGAAGAGATGACGG | 6.23 | 5.21 | 1.72 | 4.9 | 0.226 | 6.28 | 8.06 | 7.36 | 6.31 | 8.12 |
| CCTAGTTGGTCAGGGTCACACACGCTATAGGTAC | 3.57 | 3.05 | 0.771 | 3.33 | 0.27 | 4.17 | 3.28 | 3.51 | 1.5 | 2.6 |
| ATCTCTAGGTAAAGTTCAATGAAAGATCGATAGA | 2.28 | 3.13 | 2.86 | 2.25 | 1.31 | 3.32 | 4.11 | 5.15 | 3.34 | 4.82 |
| ATCTCTAGGTAAGACTCAGTTCAGTGACGAACGC | 0.592 | 0.636 | 0.724 | 0.467 | 0.883 | 0.279 | 0.47 | 0.379 | 0.0999 | 0.176 |
| TCTTGTAGATCAAAGGTTAAGATAGCCGAAGCCT | 1.76 | 2.11 | 0.243 | 2.23 | 0.104 | 4.83 | 8.74 | 8.06 | 8.48 | 9.71 |
| CCTTACGAGTCACTGACAGGTTATAGCATTTGGA | 0.777 | 1.14 | 0.907 | 1.29 | 0.779 | 0.873 | 0.529 | 0.102 | 0.331 | 0.375 |
| GGAACGAGGGCAAGTTGATGGCAGAGTTTGATGG | 0.782 | 0.592 | -0.0865 | -0.0137 | -0.434 | 1.55 | 0.994 | 0.903 | -0.146 | 0.602 |
| TGGAGTAGGTTAGGGGCATTCAGAATGGCGTCGA | 1.13 | 0.934 | 0.271 | 1.91 | 1.89 | 1.98 | 2.21 | 3.05 | 1.46 | 2.46 |
| CCTACTGGGCCACCAAAGGTCATTGATTCAGTGA | 3.72 | 5.73 | 6.47 | 4.95 | 0.575 | 4.69 | 5 | 5.44 | 2.81 | 4.94 |
| TGAATGAGGTTATAAGATCAGGTAACGTTGCAAA | 1.34 | 1.33 | -0.261 | 1.28 | 0.248 | 2.76 | 1.42 | 1.99 | 1.02 | 1.46 |
| ATCGAAAGTTCGAAGGTGAGTATACCCACCCGAA | 0.822 | 1.16 | 0.11 | 0.739 | -0.0356 | 1.9 | 1.07 | 1.17 | 0.177 | 0.844 |
| TCGAGTAGGTTACCAATGGGGCATTCTGCTTTCT | 0.0174 | 1.11 | -0.471 | 0.975 | -0.712 | 1.33 | 0.0267 | 1.1 | 0.935 | 0.902 |
